Inconclusive results are not listed. A number with no mark means an inactive call. Activity calls are given as the source filed them. Calls follow the shape of the full dose curve; tested in HEK293 reporter line.
Experiment: qHTS for Inhibitors of the Functional Ribonucleoprotein Complex (vRNP) of Lassa (LASV) Arenavirus: LASV Primary Screen - GLuc reporter signal (AID 1347082); also: nearly all actives have a fitted effect of over 60% in size
Settings: LASV minigenome vRNP, Gaussia luciferase reporter; series mostly up to 57.5 µM; activity change, negative = inhibition: at the top concentration
% is scaled to controls: 0 for no effect and ±100 for the full control effect.

| Structure (SMILES) | activity change, negative = inhibition [%] | Potency |
| --- | --- | --- |
| Oc1cc2c(cc1O)CN(C(=S)NCCc1ccc(Cl)cc1)CCC2 | -1.08 |  |
| CN(C)c1nc(N)c(C(=O)N=C(N)N)nc1Cl | 4.49 |  |
| CCCCCCCCCCCCCCC[C@H](O)[C@H](N)CO |  | inactive |
| O=C(O)C1=CCCNC1 |  | inactive |
| COC(=O)c1c(C)[nH]c(C)c1C(=O)c1ccccc1Cc1ccccc1 | -3.29 |  |
| CN[C@H](CC(=O)O)C(=O)O |  | inactive |
| O=c1ccc2c(OCCCCc3ccccc3)c3ccoc3cc2o1 | -0.927 |  |
| NCCSSCCN | 5.15 |  |
| O=c1onc2n1-c1cc(Br)ccc1OC2 | 2.89 |  |
| Cc1ccc([N+](=O)[O-])cc1S(=O)(=O)N(C)C | 12 |  |
| N[C@H](C(=O)O)[C@H](O)C(=O)O |  | inactive |
| O=C(O)c1cc(=O)cc(C(=O)O)[nH]1 | 7.55 |  |
| Nc1ccc(-c2ccc3ccccc3n2)cc1 | -21.3 |  |
| O=C(O)c1cc2cc(F)ccc2[nH]1 | 8.53 |  |
| CC[N+](CC)(CC)CC(=O)Nc1c(C)cccc1C | -9.04 |  |
| CCCN(CC1CC1)c1nc(C)nc(Nc2c(Cl)cc(Cl)cc2Cl)c1Cl | -23.8 |  |
| CNCCNS(=O)(=O)c1cccc2cnccc12 | -1.76 |  |
| NC1(C(=O)O)CCCCC1 | 2.74 |  |
| Cc1nc(N=Nc2ccc(S(=O)(=O)O)cc2S(=O)(=O)O)c(COP(=O)(O)O)c(C=O)c1O | -9.04 |  |
| C/C(=C\c1ccc(C(=O)O)cc1)c1ccc2c(c1)C(C)(C)CCC2(C)C | -1.48 |  |

| Structure (SMILES) | activity change, negative = inhibition [%] | Potency |
| --- | --- | --- |
| COc1ccc2c(c1)c(CC(=O)O)c(C)n2Cc1ccc(Cl)cc1 | -2.1 |  |
| CSC(=N)N | -0.268 |  |
| C#CCn1c(=O)c2c(ncn2C)n(C)c1=O | 4 |  |
| COc1cc2c(CCNC(C)=O)c[nH]c2cc1O |  | inactive |
| CCN(CC)CCOC(=O)c1cc(Cl)c(N)cc1OC | -1.79 |  |
| COc1ccccc1N1CCN(CCCCN2C(=O)c3ccccc3C2=O)CC1 | 0.945 |  |
| O=C(O)/C(=C/c1c(C(=O)O)[nH]c2cc(Cl)cc(Cl)c12)c1ccccc1 | -0.462 |  |
| Cn1c(=O)c2[nH]c(-c3ccc(S(=O)(=O)O)cc3)nc2n(C)c1=O | -8.88 |  |
| NCCNS(=O)(=O)c1cccc2c(Cl)cccc12 | -25.6 |  |
| COc1cc(/C=C(\C#N)C(=O)c2ccc(O)c(O)c2)cc(I)c1O | 12.1 |  |
| COc1ccc(C(=O)NCc2cccnc2)cc1C(=O)NCc1cccnc1 | 2.61 |  |
| NC1(C(=O)O)CC1 |  | inactive |
| Cn1c(=O)c2[nH]c(C3CCCC3)nc2n(C)c1=O | -2.8 |  |
| NC(=O)C(=O)O | -1.97 |  |
| Cn1c(=O)[nH]c2ncn(C)c2c1=O |  | inactive |
| N#C/C(=C\c1ccc(O)c(O)c1)C(=O)c1ccc(O)c(O)c1 | 4.21 |  |
| CN1CCN(c2nc3cc(C(F)(F)F)ccc3n3cccc23)CC1 | -14.6 |  |
| NCCCCN |  | inactive |
| CC1(C)CCC=[N+]1[O-] | 0.89 |  |
| C[C@H](O)C(=O)C1=Nc2c(nc(N)[nH]c2=O)NC1 |  | inactive |
